Experimental data as given in PubChem BioAssay (EPA / NIEHS).
Where “and” joins values, the source holds several entries; their conditions need not be identical. Equal values may be shown once. Where a structure was tested more than once in an assay, its records may differ in their call. Calls of active or inactive are those of the source. Rule for the calls: active = hit-call score of the fitted dose curve at least 0.9, where 1 is the maximum; inactive = score below 0.9.

How the values were obtained:
[1] = read-out: Interleukin-8 (IL8), CXCL8 (gene 3576); assay: BSK_CASM3C_IL8: BioMAP Diversity Plus: CASM3C Assay for Interleukin-8 (IL8) Biomarker Activity (AID 2283042); conditions: primary human coronary artery smooth muscle cells; actives raise or lower the signal;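 note: IL-8 protein level quantified by ELISA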
[2] = read-out: Human Leukocyte Antigen - DR isotype (HLADR), HLA-DRA (gene 3122); assay: BSK_CASM3C_HLADR: BioMAP Diversity Plus: CASM3C Assay for Human Leukocyte Antigen - DR isotype (HLADR) Biomarker Activity (AID 2283043); conditions: primary human coronary artery smooth muscle cells; actives raise or lower the signal;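 note: cell-surface HLA-DR protein level quantified by ELISA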
[3] = read-out: Macrophage colony-stimulating factor (MCSF), CSF1 (gene 1435); assay: BSK_CASM3C_MCSF: BioMAP Diversity Plus: CASM3C Assay for Macrophage colony-stimulating factor (MCSF) Biomarker Activity (AID 2283044); conditions: primary human coronary artery smooth muscle cells; actives raise or lower the signal;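 note: M-CSF protein amount quantified by ELISA after 24 h exposure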
[4] = read-out: Low-density lipoprotein receptor (LDLR), LDLR (gene 3949); assay: BSK_CASM3C_LDLR: BioMAP Diversity Plus: CASM3C Assay for Low-density lipoprotein receptor (LDLR) Biomarker Activity (AID 2283045); conditions: primary human coronary artery smooth muscle cells; actives raise or lower the signal;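 note: LDLR protein level on the cell surface quantified by ELISA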
[5] = read-out: Monocyte Chemoattractant Protein-1 (MCP1), CCL2 (gene 6347); assay: BSK_CASM3C_MCP1: BioMAP Diversity Plus: CASM3C Assay for Monocyte Chemoattractant Protein-1 (MCP1) Biomarker Activity (AID 2283046); conditions: primary human coronary artery smooth muscle cells; actives raise or lower the signal;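 note: MCP-1 level quantified by ELISA 24 h after dosing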
[6] = BSK_CASM3C_Proliferation: Cell Proliferation Assessment in the BioMAP Diversity Plus: CASM3C Assay (AID 2283047); conditions: primary human coronary artery smooth muscle cells;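 note: sulforhodamine B total protein stain as relative cell number at 560 nm; sub-confluent cells exposed 48 h before staining; fitted both ways against DMSO so gain or loss of cell number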
[7] = read-out: Monokine induced gamma interferon (MIG), CXCL9 (gene 4283); assay: BSK_CASM3C_MIG: BioMAP Diversity Plus: CASM3C Assay for Monokine induced gamma interferon (MIG) Biomarker Activity (AID 2283048); conditions: primary human coronary artery smooth muscle cells; actives raise or lower the signal;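 note: MIG protein level measured by ELISA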
[8] = read-out: serum amyloid A (SAA), SAA1 (gene 6288); assay: BSK_CASM3C_SAA: BioMAP Diversity Plus: CASM3C Assay for serum amyloid A (SAA) Biomarker Activity (AID 2283049); conditions: primary human coronary artery smooth muscle cells; actives raise or lower the signal;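 note: SAA protein level quantified by ELISA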
[9] = BSK_CASM3C_SRB: Viability Assessment in the BioMAP Diversity Plus: CASM3C Assay (AID 2283050); conditions: primary human coronary artery smooth muscle cells;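 note: total protein by SRB staining as cytotoxicity measure in parallel cultures; cells exposed to compound for 24 h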
[10] = read-out: Thrombomodulin, THBD (gene 7056); assay: BSK_CASM3C_Thrombomodulin: BioMAP Diversity Plus: CASM3C Assay for Thrombomodulin Biomarker Activity (AID 2283051); conditions: primary human coronary artery smooth muscle cells; actives raise or lower the signal;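 note: thrombomodulin protein level measured by ELISA 24 h after dosing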

Measured: AC50

CS(=O)(=O)c1ccc(C2=C(c3ccccc3)C(=O)OC2)cc1
inactive: [1] | [2] | [3] | [4] | [5] | [6] | [7] | [8] | [9] | [10]

CS(=O)(=O)OCCCCOS(C)(=O)=O
inactive: [1] | [2] | [3] | [4] | [5] | [6] | [7] | [8] | [9] | [10]

C[C@@H]1CCN(C(=O)[C@H](CCCN=C(N)N)NS(=O)(=O)c2cccc3c2NC[C@H](C)C3)[C@@H](C(=O)O)C1
inactive: [1] | [2] | [3] | [4] | [5] | [6] | [7] | [8] | [9] | [10]

Oc1c(Cl)cc(Cl)c(Cl)c1Cc1c(O)c(Cl)cc(Cl)c1Cl
active: [2] 2.28 µM | [3] 8.79 µM | [5] 30.7 µM | [6] 5.37 µM | [7] 19.8 µM | [8] 3.97 µM | [9] 7.17 µM
inactive: [1] | [4] | [10]

CC=Cc1ccc(OCC)c(O)c1
inactive: [1] | [2] | [3] | [4] | [5] | [6] | [7] | [8] | [9] | [10]

C=C(C)C(=O)OCC(CC)(COC(=O)C(=C)C)COC(=O)C(=C)C
inactive: [1] | [2] | [3] | [4] | [6] | [7] | [8] | [9] | [10]
active: [5] 4.8 µM

CSCCC=O
inactive: [1] | [2] | [3] | [4] | [5] | [6] | [7] | [8] | [9] | [10]

CC(=O)c1c(C)c([N+](=O)[O-])c(C(C)(C)C)c([N+](=O)[O-])c1C
inactive: [1] | [2] | [3] | [4] | [5] | [6] | [7] | [8] | [9] | [10]

IC(I)I
inactive: [1] | [2] | [3] | [4] | [5] | [6] | [7] | [8] | [9] | [10]

C1=CC2C3C=CC(C3)C2C1 (stereo not given)
inactive: [1] | [2] | [3] | [4] | [5] | [6] | [7] | [8] | [9] | [10]

CC(=O)Nc1ccc(C(=O)CCl)cc1
inactive: [8] | [10]
active: [1] 12.6 µM | [2] 3.78 µM | [3] 8.22 µM | [4] 11.6 µM | [5] 8.38 µM | [6] 5.44 µM | [7] 8.96 µM | [9] 12.8 µM

C=CC(C)(O)CCC=C(C)C (stereo not given)
active: [6] 4.81 µM
inactive: [1] | [2] | [3] | [4] | [5] | [6] | [7] | [8] | [9] | [10]

CCCCCC(C=O)=Cc1ccccc1
inactive: [1] | [4] | [7] | [8] | [10]
active: [2] 31 µM | [3] 31.9 µM | [5] 27.5 µM | [6] 30.1 µM | [9] 33.5 µM

COc1ccc(CCN2CCC(Nc3nc4ccccc4n3Cc3ccc(F)cc3)CC2)cc1
inactive: [1] | [2] | [3] | [5] | [7] | [8] | [9] | [10]
active: [4] 1.54 µM | [6] 8.02 µM

CC(C)(C)CC(C)(C)c1ccc(OCCOCC[N+](C)(C)Cc2ccccc2)cc1
active: [1] 7.3 µM | [2] 6.1 µM | [3] 7.89 µM | [4] 8.21 µM | [5] 8.03 µM | [6] 7.66 µM | [7] 9.51 µM | [8] 5 µM | [9] 7.54 µM | [10] 6.62 µM

CCCCCCCCCCCCCCCC(=O)OC/C=C(C)/C=C/C=C(C)/C=C/C1=C(C)CCCC1(C)C
inactive: [1] | [2] | [3] | [4] | [5] | [6] | [7] | [8] | [9] | [10]

CN(C)C(=O)Nc1ccc(Oc2ccc(Cl)cc2)cc1
inactive: [1] | [2] | [3] | [4] | [5] | [6] | [7] | [8] | [9] | [10]

C=C(C)C(=O)OCCOCCOCCOC(=O)C(=C)C
inactive: [1] | [4] | [5] | [6] | [7] | [8] | [9] | [10]
active: [2] 0.0969 µM | [3] 0.016 µM

CCCCN(CCCC)C(=O)N(CCCC)CCCC
active: [1] 20 µM | [2] 12.5 µM | [3] 17.4 µM | [4] 20 µM | [5] 20 µM | [6] 10.4 µM | [7] 20 µM | [8] 10.8 µM | [9] 13.9 µM
inactive: [10]

CC1(C)CCC[C@]2(C)[C@H]3CCO[C@]3(C)CC[C@@H]12
inactive: [1] | [3] | [4] | [10]
active: [1] 33 µM | [2] 34.9 µM and 32.9 µM | [3] 20 µM | [5] 33.4 µM and 33.3 µM | [6] 36.3 µM and 36.8 µM | [7] 30.4 µM and 31.2 µM | [8] 34.2 µM and 31.3 µM | [9] 34.5 µM and 35.3 µM

CC(CN=Cc1ccccc1O)N=Cc1ccccc1O (stereo not given)
inactive: [1] | [2] | [3] | [4] | [5] | [6] | [7] | [8] | [9] | [10]
active: [4] 20 µM | [6] 1.64 µM

c1ccc2cc(Nc3ccc(Nc4ccc5ccccc5c4)cc3)ccc2c1
inactive: [1] | [2] | [3] | [4] | [5] | [6] | [7] | [8] | [9] | [10]

CCCCOC(=O)CCCCCCCC(=O)OCCCC
inactive: [1] | [2] | [3] | [4] | [5] | [6] | [7] | [8] | [9] | [10]
